The results in this text go back to PubChem BioAssay (Tox21).

Each structure is given as a SMILES string. Results filed as inconclusive are left out. Where a call stands in place of a potency, no number is given. Active and inactive are the calls of the source. The call rests on the fitted dose curve; in most records, active means well fitted cell-killing curve with a large enough effect in the repeat runs; inconclusive means weak or mixed curves, or effect the other way; inactive means flat fitted curve, though single readings scatter.
Potency means the concentration at half of the fitted maximal effect.

The experiment in a line: Caspase-3/7 induction in HepG2 cells by small molecules, qHTS cell viability counter screen (AID 1346981). Further: nearly all actives have a fitted effect of over 30% in size. The settings on record: CellTiter-Fluor fluorescence, 17 h; series mostly up to 92.4 µM. The text has this:
U.S. Tox21 Program National Center for Advancing Translational Sciences [NCATS] NIH Chemical Genomics Center [NCGC] U.S. Environmental Protection Agency [EPA] National Institutes of Environmental Health Sciences [NIEHS] National Toxicology Program [NTP] U.S. Food and Drug Administration [FDA] Tox21 Assay Overview: Apoptosis is a process of programmed cell death and plays a central role in the development of multicellular organisms. It is a highly regulated process and induces cell death by activating caspases, which are the members of cysteine aspartic acid-specific protease (caspase) family. Caspases involved in apoptosis are classified by their mechanism of action as initiator caspases (caspase-2, -8, -9 and -10) and executioner caspases (caspase-3, -6, and -7). Inhibition of apoptosis results in number of cancers, autoimmune diseases, inflammatory diseases and viral infection. To identify small molecule compounds that induce apoptosis, a homogeneous, luminescent Caspase-Glo 3/7 assay was used. Wild type HepG2 cells were used to screen Tox21 libraries for identifying caspase-3/7 activity inducers. Also cytotoxicity of the compounds was tested in parallel by measuring the cell viability using CellTiter-Fluor assay system in the same wells.
Tox21 Assay Protocol Summary: HepG2 cells were dispensed at 2,000 per well in 5uL of culture medium into white solid bottom 1536-well plates (Corning Life Sciences, Corning, NY) using a Multidrop Combi (Thermo Scientific, Waltham, MA) dispenser. The assay plates were incubated at 37 C and 5% CO2 for 5hr, and then 23nL of compounds dissolved in DMSO and positive control were transferred using a Pintool station ([…], San Diego, CA). The assay plates were incubated at 37C and 5% CO2 for 17hr. For cytotoxicity read, after 16hr incubation at 37C, 1uL CellTiter-Fluor reagent (Promega Corporation, Madison, WI) was added to each well of the assay plates using Flying Reagent Dispenser (FRD, Aurora Discovery, San Diego, CA). After 1hr incubation at 37C and 5% CO2, the fluorescence signal was quantified using a ViewLux plate reader (PerkinElmer, Shelton, CT).
(In general: In qHTS, concentration-response curves come from the screen itself.)
Take `O=C(CBr)Nc1ccc(Cl)cc1C(=O)c1ccccc1F`: the Potency result is “inactive”.
`CC(C)(CCl)C(=O)Cl`: the Potency entry was “inactive”.
For `c1ccoc1` the value was “inactive”.
The value for `Cl/C=C\C[N+]12CN3CN(CN(C3)C1)C2` was “inactive”; that for `C=CC(=O)OCC(C)O` (stereo not given) was “inactive”; that for `CN(N=O)c1ccc([N+](=O)[O-])cc1` was “inactive”.
For `CCCCCCCCCCOC(=O)c1ccccc1C(=O)OCCCCCCCCCC` the value was “inactive”; for `O=C(CCl)c1ccc(Cl)cc1Cl`, “inactive”.
Consider `COP(=S)(OC)Oc1ccc([N+](=O)[O-])cc1Cl`, for which the Potency was 61.1 µM (active).
For `CC(=O)c1cc2c(cc1C)C(C)(C)C(C)CC2(C)C` (stereo not given) the value was “inactive”; for `C/C(=C\c1ccccc1)[N+](=O)[O-]`, 68.6 µM (active); for `O=C(CBr)OCc1ccccc1`, “inactive”.
The value for `Cc1c(F)c(F)c(COC(=O)C2C(/C=C(\Cl)C(F)(F)F)C2(C)C)c(F)c1F` (stereo not given) was “inactive”; that for `C#CCOC(C(=O)OCCN(C)C)(c1ccccc1)c1ccccc1` was “inactive”.
`CN1[C@@H]2CC[C@H]1CC(OC(=O)c1cc(Cl)cc(Cl)c1)C2` (stereo not given in full): the Potency result is “inactive”.
As to `COC(=O)c1cncn1C(C)c1ccccc1` (stereo not given), the Potency result is “inactive”.
For `CCCC(=O)Cl` the value was “inactive”; for `Nc1ccc([N+](=O)[O-])cc1[N+](=O)[O-]`, 47.3 µM (active); for `COP(=S)(OC)Oc1cc(Cl)c(I)cc1Cl`, “inactive”.
For `Clc1cccc(SC2CCNCC2)n1` the value was “inactive”; for `Cc1ccccc1CCl`, “inactive”; for `O=S1OC[C@@H]2[C@H](CO1)[C@]1(Cl)C(Cl)=C(Cl)[C@@]2(Cl)C1(Cl)Cl` (stereo not given in full), “inactive”.
As to `C[C@]12CC[C@H]3[C@@H](CCC4=CC(=O)CC[C@@H]43)[C@@H]1CC[C@@H]2OC(=O)CCC1CCCCC1`, the Potency result was “inactive”.
As to `CC(=O)C(C)(C)C`, the Potency result was “inactive”.
Take `Cn1cc[n+](C)c1` (tested in a mixture with another compound): the Potency result is “inactive”.
The value for `O=C(O)C1(c2ccc3c(c2)OC[C@H](Cc2ccc(-c4ccccc4)cc2)[C@H]3O)CCCC1` was “inactive”; that for `CC(C)O.CC(C)O.OCCN(CCO)CCO.OCCN(CCO)CCO.[Ti]` was “inactive”; that for `CC[C@H]1C[C@H]2[C@@H]3CCC4=CC(=O)CC[C@@H]4[C@H]3CC[C@]2(C)[C@H]1O` was “inactive”.
On to `CC(C)(OO)c1ccccc1`, for which the Potency entry is “inactive”.
For `CC(C)N(CCC(C(N)=O)(c1ccccc1)c1ccccn1)C(C)C` (stereo not given) the value was “inactive”; for `Clc1ccc(C(OCCN2CCCCC2)c2ccccc2)cc1` (stereo not given), “inactive”; for `CCCCCCCCCC(=O)O[C@H]1CC[C@H]2[C@@H]3CCC4=CC(=O)CC[C@@H]4[C@H]3CC[C@]12C`, “inactive”.
For `CCOP(=S)(OCC)Oc1nc(Cl)c(Cl)cc1Cl` the value was “inactive”.
As for `O=C(Nc1ccccc1)Nc1cnns1`, the Potency result is “inactive”.
For `O=C1C(=O)c2cccc3cccc1c23` the value was “inactive”; for `CNC(C)Cc1ccccc1OC` (stereo not given), “inactive”.
For `O=[N+]([O-])C(Br)(CO)CO` the value was “inactive”.
The value for `O=C1CN=C(c2ccccc2)c2cc(Cl)ccc2N1CC1CC1` was “inactive”.
On to `CCBr`, for which the Potency entry is “inactive”.
Turning to `CN1C(=O)C(O)N=C(c2ccccc2)c2cc(Cl)ccc21` (stereo not given), the Potency entry is “inactive”.
